# NCOA3 inh: human NCOA3 inhibition; HEK293 GAL4-SRC3 luciferase reporter, luminescence; Q9Y6Q9; hit rate 0.17% among 360,000; inhibition, % at 3.6 µM;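 active = inhibition above a per-campaign cutoff, the mean of all compounds plus 3 SD, cut at about 60% in these data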;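 note: 0% = DMSO-treated cells and 100% = gossypol-treated cells at 36 µM; higher means less SRC3-driven luciferase light from the GAL4 reporter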
# Target sequence (Q9Y6Q9 whole entry, looked up, the tested form may be a part): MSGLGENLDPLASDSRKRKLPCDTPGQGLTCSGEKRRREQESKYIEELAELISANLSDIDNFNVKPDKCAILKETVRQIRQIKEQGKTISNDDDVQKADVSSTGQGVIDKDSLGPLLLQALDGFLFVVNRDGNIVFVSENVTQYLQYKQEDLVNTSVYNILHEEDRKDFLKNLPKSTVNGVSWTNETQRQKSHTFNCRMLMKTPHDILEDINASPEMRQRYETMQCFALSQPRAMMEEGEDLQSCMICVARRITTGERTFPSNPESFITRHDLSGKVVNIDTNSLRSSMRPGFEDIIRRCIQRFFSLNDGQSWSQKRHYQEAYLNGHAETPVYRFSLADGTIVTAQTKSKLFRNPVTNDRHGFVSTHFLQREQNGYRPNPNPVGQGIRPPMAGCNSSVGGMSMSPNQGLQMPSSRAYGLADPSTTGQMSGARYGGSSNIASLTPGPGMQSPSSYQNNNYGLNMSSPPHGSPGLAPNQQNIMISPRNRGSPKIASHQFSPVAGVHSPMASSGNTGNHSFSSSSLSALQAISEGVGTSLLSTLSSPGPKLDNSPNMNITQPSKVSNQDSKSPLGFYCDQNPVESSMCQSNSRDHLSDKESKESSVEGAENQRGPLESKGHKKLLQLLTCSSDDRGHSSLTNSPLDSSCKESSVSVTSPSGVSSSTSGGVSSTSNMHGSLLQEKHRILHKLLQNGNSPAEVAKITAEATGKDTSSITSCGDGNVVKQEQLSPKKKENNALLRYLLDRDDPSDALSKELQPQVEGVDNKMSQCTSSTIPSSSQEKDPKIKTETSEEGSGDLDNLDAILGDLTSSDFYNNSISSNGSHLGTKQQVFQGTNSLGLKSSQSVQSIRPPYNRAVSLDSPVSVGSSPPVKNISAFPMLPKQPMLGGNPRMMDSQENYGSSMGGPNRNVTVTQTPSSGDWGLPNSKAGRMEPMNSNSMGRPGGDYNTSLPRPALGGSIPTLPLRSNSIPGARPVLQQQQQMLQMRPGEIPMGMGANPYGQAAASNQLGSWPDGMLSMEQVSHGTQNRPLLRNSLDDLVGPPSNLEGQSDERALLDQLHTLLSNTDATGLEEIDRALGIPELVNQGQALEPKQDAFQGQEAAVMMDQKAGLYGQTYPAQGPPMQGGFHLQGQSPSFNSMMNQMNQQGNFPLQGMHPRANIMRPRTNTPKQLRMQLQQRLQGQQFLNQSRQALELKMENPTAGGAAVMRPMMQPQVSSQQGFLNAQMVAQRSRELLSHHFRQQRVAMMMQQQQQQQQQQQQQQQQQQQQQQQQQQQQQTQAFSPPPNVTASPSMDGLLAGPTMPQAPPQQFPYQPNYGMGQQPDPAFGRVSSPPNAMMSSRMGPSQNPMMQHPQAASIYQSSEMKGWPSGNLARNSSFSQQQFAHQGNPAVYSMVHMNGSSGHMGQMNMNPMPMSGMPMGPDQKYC
# Gli-Sufu antag: antagonists of Gli-Sufu signaling; Sufu-KO-LIGHT fibroblasts, Gli luciferase reporter luminescence; inhibition, % at 5 µM; hit rate 0.74% among 340,000; AID 588413;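 active = inhibition above about 55%, limit read from the data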;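 note: 0% = DMSO-treated cells and 100% = wells with medium but no cells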
# COUP-TFII inh: inhibitors of human COUP-TFII (NR2F2); P24468; HEK293T NGFI-A luciferase reporter, luminescence; inhibition, % at 8.6 µM; hit rate 0.7% among 370,000;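 active = inhibition above a per-plate cutoff, mean inhibition of test wells between control levels plus 3 SD, cut at about 38% in these data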;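 note: cells cotransfected with COUP-TFII expression vector driving the NGFI-A reporter; 0% = median of COUP-TF2 test wells and 100% = reporter-only cells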
# SRC2 inh: inhibits human steroid receptor coactivator 2 | HEK293 GAL4-SRC2 luciferase reporter, luminescence | Q15596 | hit rate 0.17% among 370,000 | inhibition, % at 9 µM | AID 651957;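 active = inhibition above the mean inhibition of all tested compounds plus 3 SD, set per campaign, cut at about 52% in these data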;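 note: 0% = DMSO treated cells and 100% = cells given Gossypol at 36 µM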
# NCOA1 inh: human NCOA1 inhibition | Q15788 | HEK293 GAL4-SRC1 luciferase reporter, luminescence | inhibition, % at 3.6 µM | hit rate 0.12% among 360,000 | AID 588354;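 active = inhibition above the campaign mean plus 3 SD, with each screening campaign given its own cutoff, cut at about 60% in these data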;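 note: 0% = DMSO treated cells and 100% = gossypol at 36 µM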
# LRH-1 inv ag: suppresses constitutive activity of human LRH-1; hit rate 0.13% among 360,000; HEK293T StAR-luciferase reporter, LRH-1 transfected, 24 h; inhibition, % at 3.6 µM;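 active = inhibition above the mean inhibition of all tested compounds plus 3 SD, cut at about 73% in these data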;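 note: 0% = DMSO wells and 100% = reporter-only cells lacking LRH-1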
# * marks the source's active call; other numbers are inactive results; x = no result given. Hits are enriched below; roughly 1.3% of the tested compounds scored in any of these assays.
SMILES,NCOA3 inh,Gli-Sufu antag,COUP-TFII inh,SRC2 inh,NCOA1 inh,LRH-1 inv ag
Cc1cc(C)nc(NC(=S)N2CCN(c3ncc(C(F)(F)F)cc3Cl)CC2)c1,x,x,13,x,x,x
Brc1ccc2[nH]c3c(N4CCc5ccccc5C4)ncnc3c2c1,x,72*,x,x,x,x
CC(C)C[C@H]1COc2ccc(Cl)cc2S(=O)(=O)N1,x,x,9,9,x,x
C/C(=N\NC(=O)c1ccccc1Cl)c1ccccn1,-8,64*,-14,0,-9,-16
CN1[C@@H](Cc2ccccc2)COc2cccc(N3CCCC3)c2S1(=O)=O,x,x,12,7,x,x
COc1ccc(OCC(O)CNC(C)c2ccccc2)cc1 (stereo not drawn),-7,6,16,-4,-10,6
CCCC(=O)Nc1cccc(NC(=O)c2ccccc2Br)c1,12,0,0,52*,0,0
Cn1c2c(c(=O)n(C)c1=O)C(C(F)(F)F)(C(F)(F)F)N=C(c1ccc(Cl)cc1)N2,77*,88*,x,x,75*,98*
O=C(OCC#CCSc1nnc(-c2cccc3ccccc23)o1)c1ccccc1F,x,x,-6,x,x,x
C=CCn1c(SCC(N)=O)nnc1-c1ccc(C)cc1,x,x,-14,7,x,x
CC(=NNC(=S)Nc1ccccc1)c1ccccn1,51,x,16,3,54,81*
COC(=O)[C@]12C[C@H](CC(=O)N3CCSCC3)C(=O)N(Cc3ccc(Cl)cc3Cl)C1=C[C@H](C(C)C)O[C@@H]2C1CC1,x,x,5,4,x,x
COc1cc2nc(=S)n3[nH]c(COc4ccccc4C)nc3c2cc1OC,10,7,7,-10,9,17
COC(=O)C1=C(C)N(Cc2ccc(C(F)(F)F)cc2)C(=NCC2CC2)NC1c1ccccc1C(F)(F)F (stereo not drawn),x,x,4,-21,x,x
COc1ccc2ccccc2c1-c1c(C(=O)c2ccc(Br)cc2)[nH]c(N)c1C(=O)NC1CCCCC1,x,x,-2,x,x,x
COC(=O)C1=C(C)N(C)C(=NCc2ccccc2C(F)(F)F)NC1CCc1ccccc1 (stereo not drawn),x,x,3,-4,x,x
O=C(Nc1nc(-c2ccccn2)cs1)c1ccc(Br)s1,8,82*,10,14,10,0
COCCSc1nnc(-c2cccnc2)n1Cc1ccccc1,x,x,-2,-8,x,x
COC(=O)c1cc2c(c3c4ccccc4n(S(=O)(=O)c4ccc(C)cc4)c13)C(=O)N(C)C2,x,x,0,-13,x,x
O=[N+]([O-])c1ccc(O)c(-c2cc(C(F)(F)F)nc(-c3ccccc3)n2)c1,-4,88*,3,12,-16,0
C/C(=N\NC(=O)c1cccc2ccccc12)c1ccccn1,-3,80*,-12,-28,-26,6
O=C(O)CCSc1nnc(-c2ccc3c(c2)OCO3)o1,11,15,27,70*,16,-1
COC(=O)CSc1nnc(-c2sc3ccccc3c2Cl)o1,4,5,0,4,14,-2
N#Cc1c([N+](=O)[O-])cc([N+](=O)[O-])cc1S(=O)(=O)Cc1ccccc1,-23,1,6,61*,-8,32
Cc1sc2ncnc(N3CCN(CCOc4ccc(Cl)cc4)CC3)c2c1C,-7,74*,31,16,23,28
SMILES,NCOA3 inh,Gli-Sufu antag,COUP-TFII inh,SRC2 inh,NCOA1 inh,LRH-1 inv ag
Cc1[nH]c2ccccc2c(=O)c1C(=O)/C=C/c1ccccc1,72*,9,11,65*,64*,41
CC(=O)N1CCN(C(=O)CN2C(=O)NC(C)(c3ccc4ccccc4c3)C2=O)CC1 (stereo not drawn),2,-1,2,-13,1,20
CC(C)(C)OC(=O)N1CCN(c2ccc(CNC(=O)c3ccc(Cl)cc3)cc2)CC1,9,4,39*,17,-5,29
Cc1ccc(NC(=O)C2=C(c3ccccc3)S(=O)(=O)CCS2(=O)=O)cc1,-31,23,20,74*,-60,56
CC1=[N+](C)c2c(ccc3cccnc23)C1(C)C,34,87*,77*,14,18,59
Cc1cc(C)c(C#N)c(SCc2[nH]nc3c2C(c2ccc(F)cc2)C(C#N)=C(N)O3)n1 (stereo not drawn),-5,13,15,-42,-25,6
CCOC(=O)C1=CCN(S(=O)(=O)c2ccc([N+](=O)[O-])cc2)C1c1ccc(C)cc1 (stereo not drawn),x,x,-6,-19,x,x
COc1ccc(NC(=O)C2(C)Cc3c(-c4cccc(C(F)(F)F)c4)ccnc3O2)cn1 (stereo not drawn),5,x,21,71*,10,-4
CCn1c2c(c(=N)c3c1CCC3)CCC2,9,-8,12,32,8,-10
CN(Cc1ccccc1)c1ncnc2sccc12,16,7,21,23,-2,12
O=[N+]([O-])c1ccc(O)c(/C=N/Nc2ccc(Cl)nn2)c1,82*,86*,6,-11,68*,14
Cc1nn(-c2ccccc2)c(C)c1/C=N\N1CCN(Cc2ccccc2Cl)CC1,x,x,10,17,x,x
O=C(C[n+]1cc(-c2ccccc2)n2c1CCCCC2)c1ccc(Br)cc1,3,31,-10,9,-9,4
CCN(CC)c1ccc(C(NC(=O)C(C)C)c2ccc3cccnc3c2O)cc1 (stereo not drawn),50,x,-23,32,43,96*
Cc1ccc2[nH]c3c(c2c1)CCCC3NC(=O)CCl (stereo not drawn),77*,28,x,x,77*,89*
Cn1c(=O)c2c(nc(CN3CCOCC3)n2CC(=O)c2ccccc2)n(C)c1=O,16,0,9,19,3,96*
O=C(Nc1ccc([N+](=O)[O-])cc1)Nc1ccc(OC(F)F)c(Cl)c1,75*,58*,19,0,32,10
Cc1cc(=O)oc2cc(OCCCC[n+]3ccccc3)ccc12,14,-9,14,-32,-3,3
CC(=O)C1=C(C)N(Cc2ccc(F)cc2)C(=S)NC1c1cccc(F)c1 (stereo not drawn),x,x,-1,12,x,x
COC(=O)[C@]12C[C@H](CC(=O)NCC34CC5CC(CC(C5)C3)C4)C(=O)N(Cc3ccccc3)C1=C[C@H](C1CCCC1)O[C@@H]2C,x,x,1,-38,x,x
Cc1cc(C)cc(N(CC(=O)NC2CCC(C)CC2)S(=O)(=O)c2ccc(C(C)(C)C)cc2)c1 (stereo not drawn),x,x,-20,-92,x,x
CN(C)CCOc1ccc2c(c1)C(=O)C(=Cc1ncc([N+](=O)[O-])n1C)C2,55,x,-17,17,30,82*
Cc1ccc2c(c1)N(CCCC(=O)N(C)Cc1ccc(F)cc1)C(=O)CO2,x,x,7,-8,x,x
COc1ccc(-n2c(SCC(=O)Nc3ccccc3-c3ccccc3)nnc2-c2ccccc2)cc1,x,x,11,15,x,x

# Screens deposited in PubChem by several laboratories.
